Experimental data from PubChem BioAssay AID1159580 (chemical genetic matrix, 2015).
Screen size: about 5,500 compounds; about 2,000 (36%) were called active. Inconclusive results (about 18%) are left out. Rule as the data show it: active = normalized growth mostly below about 0.91 (no sharp cut-off); inconclusive = no clear call, values can overlap the other calls; inactive = mostly above about 0.92. The list shows a part of the results.

Assay: chemical genetic growth profiling, strain panel (AID 1159580);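 also: tested at 20 µM; growth read once vehicle control cultures reached saturation at 30 °C; 1 = growth at the plate median or of vehicle wells; lower values mean less growth of the strain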
Conditions: growth OD

Measured: normalized growth

COC(=O)c1ccccc1-n1cccc1C(=O)OC
inactive: S. cerevisiae deletion strains, locus YAL013W, strain DEP1, stronger effect = lower value 0.981 | S. cerevisiae deletion strains, locus YBR229C, strain ROT2, stronger effect = lower value 0.975 | S. cerevisiae deletion strains, locus YDL101C, strain DUN1, stronger effect = lower value 0.971 | S. cerevisiae deletion strains, locus YDL134C, strain PPH21, stronger effect = lower value 0.997 | S. cerevisiae deletion strains, locus YDR150W, strain NUM1, stronger effect = lower value 1.01 | S. cerevisiae deletion strains, locus YEL061C, strain CIN8, stronger effect = lower value 0.994 | S. cerevisiae deletion strains, locus YGR078C, strain PAC10, stronger effect = lower value 0.982 | S. cerevisiae deletion strains, locus YGR229C, strain SMI1, stronger effect = lower value 1.02 | S. cerevisiae deletion strains, locus YHR030C, strain SLT2, stronger effect = lower value 1.04 | S. cerevisiae deletion strains, locus YHR087W, strain rtc3, stronger effect = lower value 0.96 | S. cerevisiae deletion strains, locus YJL187C, strain SWE1, stronger effect = lower value 0.996 | S. cerevisiae deletion strains, locus YJR043C, strain POL32, stronger effect = lower value 0.993 | S. cerevisiae deletion strains, locus YJR075W, strain HOC1, stronger effect = lower value 1.05 | S. cerevisiae deletion strains, locus YLR039C, strain RIC1, stronger effect = lower value 0.97 | S. cerevisiae deletion strains, locus YLR058C, strain SHM2 (second series), stronger effect = lower value 0.989 | S. cerevisiae deletion strains, locus YLR085C, strain ARP6, stronger effect = lower value 1.03 | S. cerevisiae deletion strains, locus YLR262C, strain YPT6, stronger effect = lower value 0.973 | S. cerevisiae deletion strains, locus YML094W, strain GIM5, stronger effect = lower value 0.957 | S. cerevisiae deletion strains, locus YMR219W, strain ESC1, stronger effect = lower value 0.99 | S. cerevisiae deletion strains, locus YMR263W, strain SAP30, stronger effect = lower value 1.02 | S. cerevisiae deletion strains, locus YNL153C, strain GIM3, stronger effect = lower value 1 | S. cerevisiae deletion strains, locus YNL298W, strain CLA4 (second series), stronger effect = lower value 0.988 | S. cerevisiae deletion strains, locus YNL322C, strain KRE1, stronger effect = lower value 0.992 | S. cerevisiae deletion strains, locus YNR030W, strain Alg12, stronger effect = lower value 0.973 | S. cerevisiae deletion strains, locus YOL006C, strain TOP1, stronger effect = lower value 0.969 | S. cerevisiae deletion strains, locus YPL055C, strain LGE1, stronger effect = lower value 0.972 | S. cerevisiae deletion strains, locus YPL241C, strain CIN2, stronger effect = lower value 0.969 | S. cerevisiae deletion strains, locus YPR135W, strain CTF4, stronger effect = lower value 0.943 | S. cerevisiae strains, strain wild type, stronger effect = lower value 0.993
